The text below walks through data of PubChem BioAssay (NCI).

Molecules are shown by their SMILES. About 79,000 compounds went through this panel and 15% of them were active in at least one assay; those are over-represented in the sample as a whole. Unmarked numbers belong to inactive results. Calls of active or inactive are those of the source. No stated cut-off is given here; in the data, active means growth inhibition above about 70%; inactive means the rest.

The nature of experiment [1]: NCI Yeast Anticancer Drug Screen. Data for the rad50 strain (AID 155).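 Further: 0% = growth of vehicle-only cultures of the same strain.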 Particulars: S. cerevisiae rad50 strain growth inhibition; at 50.0 µM; active compounds read high. The procedure, abridged: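 Cells are treated with compound, grown, and their growth is then scored against vehicle-only cultures of the same repair-deficient yeast strain.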
Experiment [2] is described as follows: NCI Yeast Anticancer Drug Screen. Data for the mec2-1 strain (AID 157). The conditions noted are these: S. cerevisiae mec2-1 strain, at 50.0 µM, active compounds read high. The gist of the method: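 Compounds were applied to mec2-1 yeast cells. Their growth was then compared with that of vehicle-treated cultures to give growth inhibition.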
Experiment [3] in a line: NCI Yeast Anticancer Drug Screen. Data for the sgs1 mgt1 strain (AID 161).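 Further: 0% = growth of cultures given vehicle only.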 The conditions noted are these: S. cerevisiae sgs1 mgt1 strain, at 50.0 µM, active compounds read high. The gist of the method: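 Yeast cells carrying a defined DNA-repair defect were exposed to test compounds. Growth inhibition was measured relative to vehicle-treated controls.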
Experiment [4] can be described thus: NCI Yeast Anticancer Drug Screen. Data for the cln2 rad14 strain (AID 165).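 Further: 0% = growth equal to vehicle treated cultures.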 Particulars: S. cerevisiae cln2 rad14 strain, at 50.0 µM, active compounds read high. The gist of the method:
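Strain: cln2 rad14 yeast, altered in cell cycle control and DNA damage repair. Read-out: growth inhibition vs vehicle.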

Experiment [5] is described as follows: NCI Yeast Anticancer Drug Screen. Data for the bub3 strain (AID 167). The conditions noted are these: S. cerevisiae bub3 mutant strain, at 50.0 µM, active compounds read high. The procedure, abridged: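 Part of a panel of yeast mutants defective in DNA damage repair or cell cycle regulation. Each strain is grown with compound, and inhibition is calculated relative to solvent-treated cultures.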

Experiment [6] is described as follows: NCI Yeast Anticancer Drug Screen. Data for the mlh1 rad18 strain (AID 175). The conditions noted are these: S. cerevisiae mlh1 rad18 strain growth inhibition; at 50.0 µM; active compounds read high. The gist of the method:
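A repair-deficient yeast strain is exposed to test compound, and growth is scored relative to vehicle-treated controls.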

`CCCOC(=O)C(CC)CC(C)C` (centres undefined): the growth inhibition is -4.95% in experiment [1]; 2.85% in experiment [2]; -4% in experiment [3]; -22.7% in experiment [4]; 9.35% in experiment [5]; 14.8% in experiment [6].
With `NNc1ncnc2c1ncn2Cc1ccccc1`, the growth inhibition is 1.65% in experiment [1]; -3.1% in experiment [2]; 1.75% in experiment [3]; -2.05% in experiment [4]; -22.6% in experiment [5]; -14.4% in experiment [6].
In the case of `NC(CS(=O)Cc1ccccc1)C(=O)O` (centres undefined), the growth inhibition in experiment [1] is 0.8%; in experiment [2], -1.1%; in experiment [3], -0.3%; in experiment [4] it was -29.6%; in experiment [5], -2.8%; in experiment [6], -6.85%.
For `CCCN=C(NC(=O)c1ccc(Cl)cc1)SC`, the growth inhibition in experiment [1] was -16.3%; in experiment [2], -41.5%; in experiment [3] it was -6.05%; in experiment [4] it was -6.7%; in experiment [5], 8.05%; in experiment [6] it was -46.4%.
In the case of `O=C1NC2(O)C(=O)c3ccccc3C2(O)N1` (centres undefined), the growth inhibition in experiment [1] is -8.65%; in experiment [2], -10.2%; in experiment [3], -27.9%; in experiment [4], 5.8%; in experiment [5], -17.3%; in experiment [6], 0.55%.
As for `CO/C=C(/C#N)S(=O)(=O)/C(C#N)=C/OC`, the growth inhibition in experiment [1] was 32.5%; in experiment [2] it was 37.3%; in experiment [3], 34%; in experiment [4], 4.65%; in experiment [5] it was 24.9%; in experiment [6], 15.9%.
For the compound `CC(Cc1cccc2ccccc12)(C(=O)O)C(=O)O`, the growth inhibition in experiment [1] is 7.15%; in experiment [2], -4.1%; in experiment [3] it was 11.5%; in experiment [4], -14.2%; in experiment [5], -7.5%; in experiment [6], 0.05%.
As to `Cc1ccc(C)c(N2C(=O)C(=O)C(c3nc4ccccc4s3)/C(=N/NC(=O)NN)C2=O)c1` (centres undefined), the growth inhibition is 1.9% in experiment [1]; 14.1% in experiment [2]; -5.75% in experiment [3]; -2.55% in experiment [4]; -2.1% in experiment [5]; -16.9% in experiment [6].
For `CCOc1c/c(=N\N=C(/C)c2ccc(Cl)cc2)n(C)c(=O)n1C`, the growth inhibition is -13.8% in experiment [1]; -8.5% in experiment [2]; -10.5% in experiment [3]; -35.2% in experiment [4]; -6.85% in experiment [5]; -12.7% in experiment [6].
As to `CC/C(=N/O)C(C)C(=O)CCC(=O)Nc1ccc(Cl)cc1` (centres undefined), the growth inhibition in experiment [1] is -11.6%; in experiment [2] it was -7%; in experiment [3] it was 0.15%; in experiment [4], 7.35%; in experiment [5], 8.15%; in experiment [6] it was -5.65%.
Regarding `COc1c2occc2c(CC(O)C(C)(C)O)c2ccc(=O)oc12` (centres undefined), the growth inhibition was 13.4% in experiment [1]; -20.7% in experiment [2]; 14.8% in experiment [3]; -6.75% in experiment [4]; -3.75% in experiment [5]; -13.2% in experiment [6].
With `Cc1ccc(NC(Nc2ccc(C)c(Cl)c2)C(Cl)(Cl)Cl)cc1Cl`, the growth inhibition in experiment [1] was 9.65%; in experiment [2] it was -24%; in experiment [3] it was -5.7%; in experiment [4], -7.7%; in experiment [5], 5.75%; in experiment [6], -15.3%.
Consider `O=C(CCCCC(=O)Oc1ccc([N+](=O)[O-])cc1)Oc1ccc([N+](=O)[O-])cc1`, for which the growth inhibition was 10.9% in experiment [1]; 3.25% in experiment [2]; 13.3% in experiment [3]; 32% in experiment [4]; 3.4% in experiment [5]; 33% in experiment [6].
On to `O=C1CC2(CCCCC2)CC(=O)N1`, for which the growth inhibition is -6.25% in experiment [1]; -5.05% in experiment [2]; 8.3% in experiment [3]; -34.6% in experiment [4]; 6.9% in experiment [5]; -2.35% in experiment [6].
With `OCC1CCCCCCC1`, the growth inhibition is -4.25% in experiment [1]; -19.7% in experiment [2]; -3.15% in experiment [3]; 18.4% in experiment [4]; -3.65% in experiment [5]; -10.4% in experiment [6].
Regarding `NC1=NC(=O)C(CC(=O)Nc2ccc([N+](=O)[O-])cc2[N+](=O)[O-])S1` (centres undefined), the growth inhibition in experiment [1] was -15.2%; in experiment [2], -30.3%; in experiment [3] it was 2.3%; in experiment [4] it was 3.3%; in experiment [5] it was 2%; in experiment [6] it was -8.55%.
As for `CCCCN(CCCC)CC(O)c1cc(-c2ccc(C(F)(F)F)cc2)nc(-c2ccc(C(F)(F)F)cc2)c1` (centres undefined), the growth inhibition in experiment [1] is 25%; in experiment [2] it was 2.45%; in experiment [3] it was 2.2%; in experiment [4] it was -24.2%; in experiment [5] it was -33.8%; in experiment [6] it was 82.3% (active).
With `O=CCC1CCCCC1`, the growth inhibition is -4.8% in experiment [1]; -2.2% in experiment [2]; -13.1% in experiment [3]; 16.9% in experiment [4]; 22.1% in experiment [5]; 6.25% in experiment [6].
As to `CCOc1ccc(/C(Cl)=C(\C=O)c2ccc(OC)c(OC)c2)cc1OCC`, the growth inhibition in experiment [1] was -0.1%; in experiment [2] it was -4.8%; in experiment [3] it was 3.25%; in experiment [4] it was -2.2%; in experiment [5], -3.6%; in experiment [6], 2.55%.
